Measurements published in PubChem BioAssay AID743320 (Broad Institute, 2014).
Entries with a potency or affinity are not part of this list. Activity calls are given as the source filed them.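 How the source made its calls: active means signal drop whose fitted half-maximal potency is at most twice the top valid dose tested; inconclusive means flat curve inhibiting 30 to 70 percent, or a poor fit; inactive means the rest.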

target: Endoplasmic reticulum aminopeptidase 2 (Homo sapiens) (UniProt Q6P179); assay: ERAP2 aminopeptidase inhibitors, dose response, selectivity assay for selective ERAP1 modulator project, biochemical, fluorescence plate reader, cherry-picked, set 2 (AID 743320); settings: recombinant ERAP2, Arg-AMC fluorescence, 1 h; series mostly up to 11 µM
Sequence (Q6P179 whole entry, looked up): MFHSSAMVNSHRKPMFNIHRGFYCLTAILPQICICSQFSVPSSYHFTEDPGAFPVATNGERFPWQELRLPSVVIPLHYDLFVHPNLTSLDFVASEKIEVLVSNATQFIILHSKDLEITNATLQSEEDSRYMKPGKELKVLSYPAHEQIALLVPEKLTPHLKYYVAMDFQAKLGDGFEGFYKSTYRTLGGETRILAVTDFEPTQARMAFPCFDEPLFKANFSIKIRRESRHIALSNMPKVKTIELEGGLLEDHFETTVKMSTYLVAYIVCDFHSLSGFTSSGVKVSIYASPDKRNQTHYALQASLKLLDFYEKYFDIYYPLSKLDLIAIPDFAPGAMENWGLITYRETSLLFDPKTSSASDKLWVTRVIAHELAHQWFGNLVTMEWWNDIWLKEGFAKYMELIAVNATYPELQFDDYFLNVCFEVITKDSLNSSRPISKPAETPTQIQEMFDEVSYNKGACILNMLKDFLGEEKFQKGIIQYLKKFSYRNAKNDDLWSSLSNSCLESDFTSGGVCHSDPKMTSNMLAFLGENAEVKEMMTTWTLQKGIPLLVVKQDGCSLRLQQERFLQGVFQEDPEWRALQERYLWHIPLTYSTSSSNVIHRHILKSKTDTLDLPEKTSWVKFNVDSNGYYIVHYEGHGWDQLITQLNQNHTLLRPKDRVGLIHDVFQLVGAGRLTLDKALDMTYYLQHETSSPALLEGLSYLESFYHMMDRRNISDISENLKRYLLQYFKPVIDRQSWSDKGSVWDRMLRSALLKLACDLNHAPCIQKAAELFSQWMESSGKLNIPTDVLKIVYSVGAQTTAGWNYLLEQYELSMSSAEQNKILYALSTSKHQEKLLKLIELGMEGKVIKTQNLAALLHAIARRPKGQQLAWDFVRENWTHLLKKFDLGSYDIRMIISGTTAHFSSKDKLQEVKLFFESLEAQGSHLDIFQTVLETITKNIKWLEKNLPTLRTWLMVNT

outcome, inactive:
CC(=O)N1CCN(C(=O)C2(NC(=O)Nc3ccc(C)cc3)CCCCC2)CC1
NC(=NCCc1c[nH]c2ccccc12)NS(=O)(=O)c1cc(F)ccc1F
CO[C@@H]1CN(C)C(=O)c2ccc(NC(=O)Nc3cccc(Cl)c3)cc2OC[C@@H](C)NC[C@H]1C
COc1ccc(NC(=O)Nc2cccc3c2O[C@H](CN(C)Cc2ccc(C(=O)O)cc2)[C@H](C)CN([C@H](C)CO)C3=O)cc1
N#Cc1c(N)n(CCNC(=O)c2ccccc2)c2nc3ccccc3nc12
CCCN(C)C[C@@H]1OCCCC[C@@H](C)Oc2ccc(NS(=O)(=O)c3ccc(OC)cc3)cc2C(=O)N([C@H](C)CO)C[C@@H]1C
O=C(Nc1ccc(C(F)(F)F)cc1)N1[C@@H]2CNC[C@H]1C2c1ccc(-c2ccncc2)cc1 (some centres undefined)
Cc1ccc(-c2cc(C(=O)N3CCCC3)c3ccccc3n2)s1
Cc1noc(C)c1S(=O)(=O)Nc1ccc2c(c1)C(=O)N([C@H](C)CO)C[C@H](C)[C@H](CN(C)Cc1ccc3c(c1)OCO3)OCCCC[C@@H](C)O2
C[C@@H]1CN([C@H](C)CO)C(=O)c2cccc(NC(=O)Nc3ccccc3)c2O[C@@H]1CN(C)Cc1ccc(C(=O)O)cc1
C[C@@H]1CCCCO[C@@H](CN(C)Cc2ccc(C(=O)O)cc2)[C@@H](C)CN([C@H](C)CO)C(=O)c2cc(NC(=O)Nc3cccc4ccccc34)ccc2O1
C[C@@H]1CCCCO[C@@H](CN(C)C(=O)CCC(F)(F)F)[C@@H](C)CN([C@@H](C)CO)C(=O)c2cc(NS(=O)(=O)c3ccc(Cl)cc3)ccc2O1
C[C@@H]1CN([C@H](C)CO)C(=O)c2cc(NC(=O)Nc3ccc(F)cc3)ccc2O[C@H]1CN(C)Cc1ccc(C(=O)O)cc1
COc1ccc(CN(C)C[C@@H]2OCCCC[C@H](C)Oc3ccc(NS(=O)(=O)c4cccs4)cc3C(=O)N([C@@H](C)CO)C[C@@H]2C)cc1
Cc1noc(C)c1S(=O)(=O)N(C)C[C@@H]1OCCCC[C@@H](C)Oc2ccc(NS(=O)(=O)c3cccs3)cc2C(=O)N([C@@H](C)CO)C[C@@H]1C
C[C@@H]1CCCCO[C@@H](CN(C)C)[C@H](C)CN([C@@H](C)CO)C(=O)c2cc(NC(=O)Nc3ccc(C(F)(F)F)cc3)ccc2O1
C[C@@H]1CCCCO[C@@H](CN(C)Cc2ccc3c(c2)OCO3)[C@@H](C)CN([C@@H](C)CO)C(=O)c2cc(NS(=O)(=O)c3ccccc3)ccc2O1
O=C(C[C@H]1CC[C@H]2[C@@H](COC[C@@H](O)CN2C(=O)Nc2cccc(Cl)c2)O1)N1CCCCC1
CCCN(C)C[C@@H]1OCCCC[C@@H](C)Oc2ccc(NS(=O)(=O)c3ccccc3)cc2C(=O)N([C@H](C)CO)C[C@@H]1C
C[C@H](CO)N1C[C@H](C)[C@H](CN(C)CC2CCCCC2)Oc2c(NC(=O)Nc3ccc(C(F)(F)F)cc3)cccc2C1=O
COc1ccc(NC(=O)Nc2ccc3c(c2)C(=O)N([C@H](C)CO)C[C@@H](C)[C@@H](CN(C)Cc2ccc(C(=O)O)cc2)OCCCC[C@@H](C)O3)cc1
CCn1cc(CN2CCCC(C(=O)Nc3ccc(-c4nc5ccccc5[nH]4)cc3)C2)c(C)n1 (centres undefined)
CCCN(C)C[C@@H]1OCCCC[C@@H](C)Oc2ccc(NS(=O)(=O)c3cccs3)cc2C(=O)N([C@H](C)CO)C[C@@H]1C
C[C@@H]1CCCCO[C@@H](CN(C)Cc2ccc3c(c2)OCO3)[C@@H](C)CN([C@H](C)CO)C(=O)c2cc(NS(=O)(=O)c3cccs3)ccc2O1
C[C@@H]1CCCCO[C@@H](CN(C)C)[C@@H](C)CN([C@@H](C)CO)C(=O)c2cc(NS(=O)(=O)c3ccc(F)cc3)ccc2O1
CCCN(C)C[C@@H]1OCCCC[C@H](C)Oc2ccc(NC(=O)Nc3ccc(F)cc3)cc2C(=O)N([C@H](C)CO)C[C@@H]1C
COc1ccc(CN(C)C[C@@H]2OCCCC[C@H](C)Oc3ccc(NS(=O)(=O)c4cccs4)cc3C(=O)N([C@H](C)CO)C[C@@H]2C)cc1
C[C@H]1CN([C@@H](C)CO)C(=O)c2cccc(NC(=O)Nc3ccc(F)cc3)c2O[C@@H]1CN(C)C(=O)Nc1ccc2c(c1)OCO2
COc1ccc(CN(C)C[C@H]2OCCCC[C@@H](C)Oc3ccc(NS(=O)(=O)c4cccs4)cc3C(=O)N([C@H](C)CO)C[C@H]2C)cc1
